The values that follow come from ChEMBL document CHEMBL4513146, “CO-ADD screening of Karazin Kharkiv National University (Ukraine) compounds”.

Assay [1] deals with Klebsiella pneumoniae. Conditions: Concentration 32 ug.mL-1;; ASSAY_TEST Inhibition of Bacterial Growth; detection method Absorption (OD600); MEDIA CAMHB; plate type 384well; NBS; CORNING #3640; time 18 hr.
Assay [2] relates to Candida albicans. The settings on record: Concentration 32 ug.mL-1; ASSAY_TEST Inhibition of Fungal Growth; detection method Absorption (OD530).
Assay [3] relates to Cryptococcus neoformans. Conditions: Concentration 32 ug.mL-1; ASSAY_TEST Inhibition of Fungal Growth; detection method Resazurin; Absorption (OD600-OD570); plate type 384well; NBS; CORNING #3640.

Potency and affinity values are given separately.

Regarding `Cc1nnc2c(S(=O)(=O)N(Cc3ccc(F)cc3)c3ccc(Cl)cc3)cccn12`, the Inhibition in assay [1] is recorded as 5.76%; in assay [2] it was 4.67%; in assay [3] it was -7.17%.
With `O=C(CSc1nnc2c(=O)n(-c3ccccc3)ccn12)Nc1ccc2c(c1)OCCO2`, the Inhibition in assay [1] is listed as 7.64%; in assay [2] it was 0.98%; in assay [3] it was -23.79%.
Take `COc1ccccc1NC(=O)Cn1nc2c(Oc3ccc(Cl)cc3)nccn2c1=O`: the Inhibition is recorded as 6.51% in assay [1], 22.33% in assay [2] and -8.59% in assay [3].
In the case of `CCOC(=O)c1cccc(NC(=O)CSc2nnc3ccc(C(=O)Nc4cccc(F)c4)cn23)c1`, the Inhibition in assay [1] was 3.6%; in assay [2], 0.96%; in assay [3], -5.2%.
For `COc1ccc(NC(=O)Cn2nc3ccc(SC(C)(C)C)nn3c2=O)cc1Cl`, the values for the Inhibition in assay [1], in assay [2] and in assay [3] were 12.99%, 3.69% and -9.98%, respectively.
For `O=C(Cn1nc2nc(Nc3ccc(F)cc3)ccn2c1=O)N1CCCC1` the same measures were 10.98%, 0.53% and -8.71%.
On the same counts, the results for `CCOC(=O)c1ccc(NC(=O)CSc2nc3ccccc3n3c(C(C)C)nnc23)cc1` are 8.56%, -0.16% and -11.29%.
On the same counts, the results for `CCc1ccc(N(Cc2ccc(F)cc2)S(=O)(=O)c2cccn3c(C)nnc23)cc1` are -1.65%, 6.88% and -7.64%.
On to `Cc1cccc(C)c1NC(=O)Cn1nc2c3cc(-c4ccc(Cl)cc4)nn3ccn2c1=O`, for which the Inhibition in assay [1] is recorded as 6.6%; in assay [2], -0.5%; in assay [3], -16.41%.
On the same counts, the results for `COc1ccccc1Cn1c(=O)c2sccc2n2c(=O)n(Cc3ccc(Br)cc3)nc12` are 3.07%, -0.38% and -8.06%.
For `CC(C)CCn1c(=O)c2sccc2n2c(=O)n(CC(N)=O)nc12` the same measures were 10.09%, -1.13% and -22.72%.
For `COc1ccc(-c2cc3c4nn(CC(=O)Nc5cccc(C(C)=O)c5)c(=O)n4ccn3n2)cc1` the same measures were 3.99%, 4.25% and -13.63%.
For the compound `CC(=O)c1ccc(NC(=O)Cn2c(=O)c3nnc(C(C)C)n3c3ccccc32)cc1`, the Inhibition in assay [1] is recorded as 9.51%; in assay [2] it was 0.56%; in assay [3], -14.82%.
For `O=C(Cn1nc2c(Sc3cccc(F)c3)nccn2c1=O)N1CCN(c2ccccc2)CC1` the same measures were 4.19%, 0.68% and -2.85%.
For `COc1cccc(NC(=O)Cn2nc3c4c5c(sc4ncn3c2=O)CCCC5)c1` the same measures were 10.28%, 6.83% and -22.51%.
For `Cc1ccccc1Oc1nccn2c(=O)n(CC(=O)Nc3ccc(C#N)cc3)nc12` the same measures were 13.8%, -1.85% and -9.67%.
As for `COc1ccc(N(Cc2ccc(F)cc2)S(=O)(=O)c2ccc3nncn3c2)cc1`, the Inhibition in assay [1] was 12.52%; in assay [2] it was 2.69%; in assay [3] it was 2.37%.
For `CCc1ccc(N(Cc2ccc(C)cc2)S(=O)(=O)c2cccn3c(C)nnc23)cc1` the same measures were 3.2%, 0.84% and -6.65%.
On the same counts, the results for `O=C(Cn1nc2c3cc(F)ccc3ncn2c1=O)Nc1ccc2c(c1)OCO2` are 1.07%, 3.33% and -3.11%.
On the same counts, the results for `Cc1cccc(Oc2nc3ccccc3n3c(=O)n(CC(=O)NCc4ccco4)nc23)c1C` are 3.72%, 36.74% and -27.2%.
As for `O=C(Cn1nc2c(N3CCOCC3)nccn2c1=O)NCc1ccc(F)cc1`, the Inhibition in assay [1] is given as 12.27%; in assay [2], 2.87%; in assay [3] it was -8.56%.
For `Cc1ccc(C)c(CN(c2cccc(Cl)c2)S(=O)(=O)c2cccn3c(C)nnc23)c1` the same measures were 5.81%, 2.43% and -8.33%.
As for `COc1cc(OC)c(NC(=O)Cn2nc3c(Oc4cccc(C)c4C)nccn3c2=O)cc1Cl`, the figures for the Inhibition in assay [1], in assay [2] and in assay [3] were 8.97%, 0.16% and -9.4%, respectively.
On the same counts, the results for `COc1ccc(C)cc1NC(=O)Cn1nc2c3cc(-c4ccc(C)c(C)c4)nn3ccn2c1=O` are 11.68%, 0.52% and -9.82%.
For `N#Cc1cccc(NC(=O)CSc2nnc3c4cc(-c5ccc(F)cc5)nn4ccn23)c1` the same measures were 16.47%, 16.76% and -30.63%.
Consider `O=C(CCc1nnc2c(N3CCCCC3)nc3ccccc3n12)NCc1ccc(Cl)cc1`, for which the Inhibition in assay [1] is listed as 14.26%; in assay [2] it was 2.29%; in assay [3] it was -23.16%.
In the case of `Cc1ccc(-c2cc3c4nnc(CCC(=O)NCCCc5ccccc5)n4ccn3n2)cc1C`, the Inhibition in assay [1] is recorded as 12.56%; in assay [2], -0.09%; in assay [3] it was -29.9%.
On the same counts, the results for `CCc1ccc(NC(=O)Cn2nc3ccc(SC(C)(C)C)nn3c2=O)cc1` are 14.6%, 4.19% and -17.5%.
For `O=c1c2nnc(SCc3ccc(Cl)cc3)n2ccn1-c1ccc(F)c(F)c1` the same measures were 10.1%, 4.2% and -5.11%.
For `Cc1nnc2ccc(S(=O)(=O)N(Cc3ccc(F)cc3)c3ccc4c(c3)OCO4)cn12` the same measures were 13.79%, 1.73% and -7.24%.

As usually defined, the Inhibition is the relative decrease from the control value, in per cent.
